Our source for the Potency values is PubChem BioAssay AID720708 (National Center for Advancing Translational Sciences (NCATS), 2013).

Among all 360,000 compounds or so, about 660 (0.18%) were called active. Inconclusive results (about 2%) are left out. Calls come from the whole dose curve; as a rule, active = well fitted inhibition curve with a large enough effect; inconclusive = small, poorly fitted or top-dose-only effect; inactive = no such curve, though single readings can be large or run the other way. The entries come from a sample that favours actives as a whole. A call without a number means that no potency is given here.
Potency is the fitted concentration of half-maximal effect.

Chain of Rap guanine nucleotide exchange factor 4 (Homo sapiens) (Q8WZA2 whole entry, looked up): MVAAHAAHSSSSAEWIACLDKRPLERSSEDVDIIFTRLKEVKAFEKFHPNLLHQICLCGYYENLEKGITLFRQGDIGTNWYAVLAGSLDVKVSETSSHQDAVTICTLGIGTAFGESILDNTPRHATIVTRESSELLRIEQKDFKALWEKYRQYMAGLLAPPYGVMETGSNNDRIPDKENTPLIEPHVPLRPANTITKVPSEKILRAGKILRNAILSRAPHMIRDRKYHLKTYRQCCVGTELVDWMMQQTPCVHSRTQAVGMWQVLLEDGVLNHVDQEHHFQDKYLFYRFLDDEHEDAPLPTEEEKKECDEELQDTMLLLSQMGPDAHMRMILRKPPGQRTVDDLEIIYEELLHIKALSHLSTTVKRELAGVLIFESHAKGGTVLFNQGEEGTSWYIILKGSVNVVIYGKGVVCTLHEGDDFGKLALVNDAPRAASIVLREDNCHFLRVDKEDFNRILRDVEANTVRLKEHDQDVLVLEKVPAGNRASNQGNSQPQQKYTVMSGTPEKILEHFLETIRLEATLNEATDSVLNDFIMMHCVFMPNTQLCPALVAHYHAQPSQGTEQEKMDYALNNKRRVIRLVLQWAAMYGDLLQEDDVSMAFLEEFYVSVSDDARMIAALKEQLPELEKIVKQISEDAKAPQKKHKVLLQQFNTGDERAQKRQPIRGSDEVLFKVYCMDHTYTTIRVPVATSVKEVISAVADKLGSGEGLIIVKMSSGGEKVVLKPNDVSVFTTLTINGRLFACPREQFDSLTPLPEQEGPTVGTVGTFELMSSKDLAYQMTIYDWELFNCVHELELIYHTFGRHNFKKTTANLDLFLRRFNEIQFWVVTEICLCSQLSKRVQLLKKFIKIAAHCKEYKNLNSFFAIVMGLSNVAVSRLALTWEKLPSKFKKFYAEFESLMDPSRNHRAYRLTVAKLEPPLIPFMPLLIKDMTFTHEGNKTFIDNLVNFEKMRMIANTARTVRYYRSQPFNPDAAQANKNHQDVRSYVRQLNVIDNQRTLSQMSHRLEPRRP

The target in the assay is Rap guanine nucleotide exchange factor 4 (Homo sapiens) (UniProt Q8WZA2). The assay is described as follows: qHTS for Antagonist of cAMP-regulated guanine nucleotide exchange factor 2 (EPAC2): primary screen. Note: nearly all actives have a fitted effect of over 45% in size. As to conditions: EPAC2 GEF exchange of Rap1B-BODIPY-GDP, fluorescence; series mostly up to 114 µM. The source says:
In multi-cellular eukaryotic organisms, the effects of cAMP are transduced by two ubiquitously-expressed intracellular cAMP receptors, the classic protein kinase A/cAMP-dependent protein kinase (PKA/cAPK) and the more recently discovered exchange protein directly activated by cAMP/cAMP-regulated guanine nucleotide exchange factor (EPAC/cAMP-GEF). Both PKA and EPAC are ubiquitously expressed in all tissues, and an increase in intracellular cAMP levels will lead to the activation of both PKA and EPAC. Therefore, careful dissections of the individual role and relative contribution of EPAC and PKA within the overall cAMP signaling in various model systems are critical for further elucidating the mechanism of cAMP signaling. To date no EPAC-specific antagonists and agonist, as well as isoform-specific agonists have been reported, and developing EPAC-specific pharmacological probes to determine the physiological functions that EPAC play in the overall cAMP-mediated signaling remains a major challenge within the research field. Furthermore, identified regulators of EPAC may lead to new mechanism-based therapeutic strategies specifically targeting the EPAC / cAMP-signaling components as EPAC has been implicated to play important roles in major human pathological conditions such as diabetes, heart disease, and cancer.
This qHTS will be used to screen the Molecular Libraries Small Molecule Repository (MLSMR) as a concentration-titration series using the NCGC unique quantitative screening (qHTS) platform to find inhibitors for EPAC2. In addition, this assay will also be used as a counterscreen for the EPAC1 qHTS. This fluorescent based assay is developed and validated for EPAC2 that measures exchange using EPAC effector Rap1 complex with BODIPY-GDP, a GDP analog with a tethered fluorophores. Inhibitors are identified by monitoring the change in fluorescence signal as the exchanged free BODIPY-GDP has a reduced fluorescence compared to Rap1-bound BODIPY-GDP. Decrease in signal (inhibition) is the desired outcome for the EPAC2 antagonist while no activity in this assay is desired for the EPAC1 antagonist counterscreen.
NIH Chemical Genomics Center [NCGC]
NIH Molecular Libraries Probe Centers Network [MLPCN]
Assay Submitter (PI): Xiaodong Cheng, The University of Texas, Medical Branch
Briefly, three uL of reagents (100 nM EPAC2, 250 nM RAP1B-BODIPY-GDP, 50 uM GDP) were dispensed into a 1536-well Greiner black solid-bottom medium binding assay plate. Controls and test compounds (23 nL) were transferred to the plate via a Kalypsys pin tool equipped with a 1536-pin array. The plates were centrifuged at 1,000 rpm for 15 seconds followed by 5 minute incubation at room temperature. The assay plates were read at 5 minute intervals for 30 minutes in the ViewLux plate reader using 480nm excitation and 540nm emission filters. The results were normalized to the agonist positive control ATA and DMSO.
Background: qHTS replaces the single test concentration by a dilution series.
For the compound `COC(=O)C1=C[C@@H](C(=O)OC)[C@@H]2C3=C(C(=O)[C@]2(C)NC(=O)c2ccccc2)[C@H](C)n2c(=O)n(C)c(=O)n2[C@@H]3C1`, the Potency result is “inactive”. As to `C[C@H](CO)N1C[C@H](C)[C@@H](CN(C)C(=O)c2cnccn2)Oc2ncc(Br)cc2C1=O`, the Potency entry was “inactive”.

With `CC1(C)OC(=O)C2=C(C[C@@H](C3CC3)O[C@H]2c2ccc(Cl)cc2)O1`, the Potency entry is “inactive”. Regarding `Cc1cc(NC(=O)CN2CCC(O)(c3cccc(F)c3)CC2)no1`, the Potency result was “inactive”. Consider `COc1cc(C(=O)NC2CCN(C)CC2)ccc1Nc1ncc2c(n1)N(C1CCC(O)CC1)CCC(=O)N2C` (stereo not drawn), for which the Potency result is “inactive”.

`O=C(O)c1ccc(/C=C2\SC(=S)N(NC(=O)c3ccc(Br)cc3)C2=O)cc1`: the Potency result is “inactive”.

Consider `CCN1CCCC1CNC(=O)c1ccc2c(c1)NC(=O)/C(=C\c1ccccc1F)S2` (stereo not drawn), for which the Potency result is “inactive”. As for `CCc1c(C)nc2c(OC)cccc2c1Cl`, the Potency entry was “inactive”.

Regarding `O=C1COc2ccc(C(=O)COC(=O)CCOc3ccccc3)cc2N1`, the Potency entry is “inactive”. As for `C=CCSC(CC)(CC)C(N)=O`, the Potency result is “inactive”. For `O=C(OCC(=O)N1CCCCCC1)c1cnc(Cl)c(Cl)c1`, the Potency entry is “inactive”.

Consider `O=C(CCC(=O)n1ncc2ccccc21)NCc1ccccc1Cl`, for which the Potency result was “inactive”. Regarding `C#CCOCCOCCOCCNc1nc(N2CCN(C(=O)C([C@@H](C)O)n3cc([C@@H](N)CCCCN)nn3)CC2)nc(N2CCN(C(=O)[C@H](CCCCN)n3cc(CN)nn3)CC2)n1` (stereo partly drawn), the Potency entry was “inactive”.

For `Cc1cc(NC(=O)Cn2nc(C(F)(F)F)c3c2CCCC3)no1`, the Potency entry was “inactive”. The entry for `FC(F)(F)c1cccc(-c2nc3ccccc3n2C(c2ccccc2)c2nc3ccccc3[nH]2)c1` (stereo not drawn) is “inactive”; for `O=C(COC(=O)c1cccc(Cl)c1Cl)NC1CCCCCC1` it is “inactive”; for `CC(C)(C)NC(=O)C(CCc1ccccc1)n1c(=O)c(-c2ccccc2)nc2ccccc21` (stereo not drawn) it is “inactive”. On to `CCOc1ccc(CCNC(=O)C(CC)n2nc(C)n3c(cc4sccc43)c2=O)cc1OCC` (stereo not drawn), for which the Potency entry was “inactive”.

`COc1ccc(/C=C2\SC(=N)N(c3ccc(F)cc3)C2=O)cc1`: the Potency result was “inactive”.

Regarding `O=c1[nH]c(SCc2cccc(F)c2)nc2ccccc12`, the Potency entry is “inactive”.

For `Cc1cc(C)c2cc(C#N)c(N3CCNCC3)nc2c1`, the Potency entry is “inactive”. With `COc1ccc(C2CC(=O)n3c(nc4ccccc43)S2)cc1OC` (stereo not drawn), the Potency is 17.8 µM (active). In the case of `COc1cccc2c(N/N=C/c3ccco3)cc(C)nc12`, the Potency is 12.6 µM (active). The entry for `NC(=O)NC(=O)C(OC(=O)CCNS(=O)(=O)c1ccccc1)c1ccccc1` (stereo not drawn) is “inactive”. With `Cc1cccc(C)c1NC(=O)C(c1ccc(C(F)(F)F)cc1)n1c(=O)c(-c2ccco2)nc2ccccc21` (stereo not drawn), the Potency entry is “inactive”. The entry for `Cc1c2cnn(-c3ccccc3)c(=O)c2c(C)n1CCCC(=O)N1CCN(C)CC1` is “inactive”; for `O=C1OCCOC2CCCc3oc(-c4ccccc4)c1c32` (stereo not drawn) it is “inactive”. The entry for `CCCc1nn2c(=O)cc(CSCC(=O)Nc3cccc(C)c3)nc2s1` is “inactive”; for `COc1c(F)c(F)c(-c2csc(N)n2)c(F)c1F` it is “inactive”.

Regarding `COc1ccc(OCCCC(=O)Nc2cccc(S(=O)(=O)N3CCCCCC3)c2)cc1`, the Potency entry is “inactive”. The entry for `COc1cccc2c(C)c(C(=O)O)[nH]c12` is “inactive”; for `CCCCCC1CCC(c2nnc(SCC(C)=O)o2)CC1` (stereo not drawn) it is “inactive”; for `CCOC(=O)N1CCN(Cc2nc3c(c(=O)n(C)c(=O)n3C)n2Cc2ccccc2)CC1` it is “inactive”.

With `CC(C)c1ccc(NC(=O)CCN2C(=O)c3ccc([N+](=O)[O-])cc3C2=O)cc1`, the Potency entry is “inactive”. Take `CCN(CC)S(=O)(=O)c1cc([N+](=O)[O-])ccc1NNC(=O)Nc1ccccc1`: the Potency entry is “inactive”. As for `Cc1cccc(N2CCN(C(=O)c3cnn4c(C(F)F)cc(-c5ccccc5)nc34)CC2)c1C`, the Potency result is “inactive”. On to `COc1ccc(NC(=O)CNC(=O)Cn2ccc3ccccc3c2=O)c(OC)c1`, for which the Potency entry is “inactive”. With `CCN(C(=O)COC(=O)c1c(NC(C)=O)sc(C)c1C)C1CCS(=O)(=O)C1` (stereo not drawn), the Potency entry was “inactive”. The figure for `Cc1oc2cc(Br)c(O)c(Br)c2c1C(=O)c1ccccc1` is 28.2 µM (active).

Turning to `CCC(C(=O)NC1CCCC1)N(C(=O)c1snc(C(N)=O)c1N)c1ccc2c(c1)OCCO2` (stereo not drawn), the Potency entry is “inactive”. The entry for `COCc1cccc(-c2csc(C(O)c3ccc(F)cc3)n2)c1` (stereo not drawn) is “inactive”.

For the compound `O=c1nc(N/N=C/c2ccco2)cn[nH]1`, the Potency entry is “inactive”.

As to `Cc1ccc(Cc2c(-c3ccc(Cl)cc3)nc3c4ccccc4ccn23)cc1`, the Potency result was “inactive”. As for `O=[N+]([O-])c1cc(Cl)cc(/C=N/NC(=S)Nc2cc(S(=O)(=O)N3CCOCC3)ccc2Cl)c1O`, the Potency is 56.2 µM (active). For the compound `CCOC(=O)N1CCN(C(=O)CSc2nc(C)nc3c2c(=O)n(C)c(=O)n3C)CC1`, the Potency entry is “inactive”. In the case of `CCC1CCCCN1CCNS(=O)(=O)c1ccc2c(c1)CCN2C(C)=O` (stereo not drawn), the Potency entry is “inactive”.

In the case of `O=C(CSc1n[nH]c(-c2cccs2)n1)N1CCCCC1`, the Potency result was “inactive”. In the case of `Cc1ccc(C(=O)Nc2c(-c3ccccc3)[nH][nH]c2=O)cc1`, the Potency result was “inactive”. For the compound `Brc1ccc2c(c1)[C@H]1OCC[C@H]1[C@@H](c1cccs1)N2`, the Potency entry is “inactive”. With `COC(=O)c1cc2c(N)c(C(=O)c3ccc(Cl)cc3)sc2nc1C(OC)OC`, the Potency was 79.4 µM (active). Take `CCCN1CC=C2C(C#N)=C(N)C(C#N)(C#N)C(c3cc(OC)ccc3OC)C2C1` (stereo not drawn): the Potency is 39.8 µM (active).

Consider `COC(=O)[C@@]12C[C@@H](CC(=O)NCCCCc3ccccc3)C(=O)N(CCc3ccc(OC)c(OC)c3)C1=CCC(C)(C)C2`, for which the Potency entry was “inactive”. Regarding `CCCCCNC(=O)C(c1ccc(OC)cc1)n1c(=O)c(-c2ccccc2)nc2ccccc21` (stereo not drawn), the Potency result was “inactive”.
